CaV13 FRET inh = Disruptors of the CACNA1D IQ motif to Ca2+-dependent inactivation inhibitor domain association, primary screening, Förster resonance energy transfer in intact living …; HEK cells, CFP/YFP FRET ICDI-IQ, plate reader, 10 min; percent FRET-ratio fall versus neutral wells; inhibition, % at 12.3 µM; 340,000 compounds, 0.098% hits; AID 743397;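 active means mean replicate inhibition of at least 30% and at least 1% of replicates passing that level; inconclusive means only one of the two criteria is met; inactive means neither criterion is met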;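 further: 0% = median of the neutral control wells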
DENV2 CPE rescue = DENV2-induced cell death inhibition. 350,000 compounds, 1.7% hits. DENV2-infected cells, cytopathic effect rescue, plate reader. CPE inhibition, % at 9.99 µM; in the data active means CPE inhibition above about 20%, passing the limit was not always enough; inconclusive means no clear call, values can overlap the other calls; tested in BHK-21 cells;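 further: 0% = median of neutral control wells and 100% = median of positive control wells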
GSIS activator = GLuc luminescence reporter in INS-1E cells, primary screen for activators of glucose-dependent secretion of insulin | INS-1E GLuc reporter insulin secretion, 2-3 h | activation, % at 16.6 µM | 370,000 compounds, 0.61% hits;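 active means lowest replicate activation of at least 40%, so every replicate reaches that level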;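 further: 0% = median of neutral control wells and 100% = median of IBMX positive control wells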
ERAP1 inh = blocks human ERAP1 aminopeptidase activity. inhibition, % at 10.7 µM. recombinant ERAP1, Leu-AMC fluorescence, 60 min. Q9NZ08. 340,000 compounds, 0.15% hits;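 active means mean replicate inhibition of at least 30%, or all replicates individually reaching that 30% level; inactive means mean below 30% and not every replicate reaching it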;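 further: 0% = neutral control wells and 100% = L-leucinethiol positive control wells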
Target sequence (Q9NZ08 whole entry, looked up): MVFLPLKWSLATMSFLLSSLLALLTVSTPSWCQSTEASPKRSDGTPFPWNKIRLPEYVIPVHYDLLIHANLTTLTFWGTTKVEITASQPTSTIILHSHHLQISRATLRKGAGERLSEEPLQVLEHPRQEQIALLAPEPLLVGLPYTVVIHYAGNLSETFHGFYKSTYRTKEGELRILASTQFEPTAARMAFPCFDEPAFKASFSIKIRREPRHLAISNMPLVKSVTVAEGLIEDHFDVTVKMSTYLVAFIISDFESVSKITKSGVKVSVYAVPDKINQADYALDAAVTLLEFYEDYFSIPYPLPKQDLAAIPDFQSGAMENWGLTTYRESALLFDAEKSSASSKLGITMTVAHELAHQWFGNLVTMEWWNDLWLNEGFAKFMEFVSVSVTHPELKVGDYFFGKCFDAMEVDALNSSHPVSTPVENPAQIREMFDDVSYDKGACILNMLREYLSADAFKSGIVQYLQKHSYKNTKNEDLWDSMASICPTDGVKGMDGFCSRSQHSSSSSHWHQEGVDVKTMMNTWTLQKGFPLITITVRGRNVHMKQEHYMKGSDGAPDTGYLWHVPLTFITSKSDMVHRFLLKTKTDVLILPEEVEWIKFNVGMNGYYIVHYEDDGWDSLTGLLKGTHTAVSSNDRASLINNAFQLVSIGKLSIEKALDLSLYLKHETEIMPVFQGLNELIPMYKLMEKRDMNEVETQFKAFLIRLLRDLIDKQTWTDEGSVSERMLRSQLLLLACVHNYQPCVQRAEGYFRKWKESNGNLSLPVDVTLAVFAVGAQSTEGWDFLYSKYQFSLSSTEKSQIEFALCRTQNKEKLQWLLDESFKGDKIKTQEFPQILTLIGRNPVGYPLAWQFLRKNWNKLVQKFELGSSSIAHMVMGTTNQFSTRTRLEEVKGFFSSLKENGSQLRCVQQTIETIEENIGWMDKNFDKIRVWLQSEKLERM
rRNA inh HTS = inhibits bacterial ribosomal RNA function over humanized ribosomes; AID 720706; GFP signal change (wild-type ribosome), % (concentration not given with the values); E. coli WT GFP vs humanized-ribosome RFP mutants, fluorescence, 24 h; stronger effect = lower value; DMSO median 0, no signal -100; 350,000 compounds, 1.6% hits;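 active means significant combined selectivity score with lowered wild-type GFP, culture density cut under 30%, mutant RFP and density less affected; inactive means any of these conditions unmet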
PGC1a acetyl inh = PGC1a acetylation modulation, inhibitor mode; U2OS PGC1a acetylation, AlphaScreen anti-acetyl-lysine; with virally co-expressed GCN5 acetyltransferase; 350,000 compounds, 0.17% hits; AID 651687; inhibition, % at 15.6 µM;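 active means every replicate shows inhibition of at least 40%; inconclusive means mean inhibition at least 40% but some replicate below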;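 further: 0% = neutral control wells and 100% = positive control wells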
AID977621 = growth inhibition of wild-type GFP E. coli, dose response, H69 mutant RFP, cherry-pick. 1,900 tested, under 10 active. shares compounds with rRNA inh HTS. activity change, negative = inhibition at 50 µM. E. coli wild-type GFP strain growth, fluorescence, 24 h;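 active means Wild-type ribosome reporter drop at least double the humanized mutant ribosome reporter drop, growth loss under a set limit; inconclusive means no clear call, values can overlap the other calls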;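 further: wild-type GFP and H69 mutant RFP strains grown together 50/50 in each well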
AID977628 = growth of wild-type and h24-humanized E. coli strains – h24 mutant RFP vs wild-type GFP, cherry-pick, dose response; shares compounds with rRNA inh HTS; E. coli WT GFP strain growth, fluorescence, 24 h; activity change, negative = inhibition at 50 µM; 1,900 tested, under 10 active;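 active means compound lowering the normal-ribosome reporter at least twice as much as the humanized-ribosome reporter, growth loss under a set limit; inconclusive means no clear call, values can overlap the other calls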;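 further: wild-type GFP and h24 humanized RFP strains co-cultured 1 to 1 per well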
* hit, by the source's call; ? = inconclusive; nt = no result shown. Shown are actives, neighbours in structure and some others; about 3.2% of the full set was active somewhere.

SMILES | CaV13 FRET inh | DENV2 CPE rescue | GSIS activator | ERAP1 inh | rRNA inh HTS | PGC1a acetyl inh | AID977621 | AID977628
C[C@H](CO)N1C[C@H](C)[C@@H](CN(C)C(=O)CCCN(C)C)OCCCC[C@H](C)Oc2ccc(NC(=O)Nc3cccc4ccccc34)cc2C1=O | nt | -2.4 | 1.9 | 0.4 | -1.6 | -11.3 | -7.84 | ?
CC1Sc2ccc(S(=O)(=O)NCc3ccccc3)cc2NC1=O (stereo unspecified) | -13.4 | -3.3 | 3.5 | -0.5 | -21.2* | -15.2 | -13.6 | nt
C[C@@H]1CCCCO[C@H](CN(C)C(=O)Nc2ccc(C(F)(F)F)cc2)[C@@H](C)CN([C@H](C)CO)C(=O)c2cc(NC(=O)Nc3cccc4ccccc34)ccc2O1 | nt | ? | 13.7 | 1.7 | 0.6 | nt | nt | nt
CC(C)(C)OC(=O)C[C@H]1C/C=C\C[C@@H](CC(=O)NCCO)C(=O)N2CCC[C@H]2COC1=O | -9.1 | -4.1 | 10.5 | -3.8 | 17.2 | 1.8 | nt | nt
C[C@H]1CN([C@@H](C)CO)C(=O)c2cc(C#Cc3ccc(F)cc3)cnc2O[C@H]1CN(C)Cc1ccccn1 | nt | 6.8 | -7.3 | 1.2 | -2.5 | -16.0 | nt | nt
O=C(/C=C/c1ccccc1Cl)c1ccccc(=O)c1O | -8.1 | nt | -12.9 | nt | nt | nt | nt | nt
Cc1ccccc1-c1ccc([C@@H]2[C@@H](CO)N3CCCCN(C(=O)Nc4ccc(F)cc4)C[C@@H]23)cc1 | nt | -9.0 | -40.3 | 2.8 | -37.8* | -8.2 | nt | ?
CCOc1ccccc1CNS(=O)(=O)c1cc(-c2cc(C)no2)ccc1OC | -3.7 | -0.5 | 0.8 | -6.8 | -0.2 | -21.0 | nt | nt
COc1ccc2c3c([nH]c2c1)[C@@H](CO)N(C)CC31CN(C(=O)C2CC2)C1 | nt | 1.7 | 11.3 | 4.1 | 2.9 | 7.1 | nt | nt
NC(=O)c1cccnc1Oc1ccc(Cl)cc1Cl | -6.5 | 8.9 | -3.3 | 7.6 | -30.7* | -5.0 | -6.87 | -12.5
Cc1ccc(S(=O)(=O)Nc2ccc3c(c2)CC(=O)N([C@@H](C)CO)C[C@@H](C)[C@H](CN(C)C(=O)Nc2ccc(C(F)(F)F)cc2)O3)cc1 | nt | -14.8 | -20.8 | -1.1 | 0.6 | 2.7 | nt | nt
Cc1noc(C)c1NC(=O)N(C)C[C@@H]1Oc2cc(C#CCN(C)C)ccc2S(=O)(=O)N([C@H](C)CO)C[C@@H]1C | nt | ? | 9.4 | 1.8 | 5.3 | 12.5 | nt | nt
CN(C)S(=O)(=O)N1CCN(c2ccccc2Cl)CC1 | -8.2 | 2.8 | 19.4 | 1.8 | -21.4* | -3.9 | -0.038 | -7.42
CSc1ccc(CN(C)C(=O)C(c2ccccc2)c2ccccc2)cc1 | -6.5 | -3.6 | -0.4 | -3.1 | -20.6* | -12.8 | -10.7 | ?
COc1ccccc1CN1Cc2ccccc2Oc2ccccc2S1(=O)=O | -5.0 | 1.9 | -14.8 | -7.4 | -26.8* | nt | ? | nt
O=c1[nH]cccc1-c1nc2ccccc2[nH]1 | -2.7 | -0.3 | 6.6 | -76.8 | 6.5 | 19.5 | nt | nt
C[C@@H]1CN([C@@H](C)CO)C(=O)c2cc(C#CC3(O)CCCC3)cnc2O[C@@H]1CN(C)C(=O)C1CC1 | nt | nt | 1.9 | nt | 5.4 | 3.2 | nt | nt
COc1ccc(S(=O)(=O)N(C)C[C@H]2Oc3ccc(NC(=O)CCC(F)(F)F)cc3CC(=O)N([C@@H](C)CO)C[C@@H]2C)cc1 | nt | 9.3 | 14.4 | -3.0 | -0.5 | -5.6 | nt | nt
CN1CCN(C(=O)C[C@@H]2CC[C@H]3[C@@H](COC[C@H](O)CN3C(=O)C3CC3)O2)CC1 | nt | 5.5 | 5.9 | 0.8 | 0.5 | -2.0 | nt | nt
CN1CCSc2ccc(C(=O)Nc3cccc(F)c3)cc21 | -5.1 | -3.6 | 66.8* | 8.0 | -23.4* | nt | -2.85 | -5.54

Assay outcomes (PubChem)
